Screening data deposited in PubChem BioAssay by National Center for Advancing Translational Sciences (NCATS).
Only some compounds are listed: those with a hit (about 2.1% of all), similar ones and a draw of the others.
TDP-43 yeast inh: inhibitors of TDP-43 toxicity in yeast; TDP-43 expressing yeast growth rescue, BacTiter-Glo, 24 h; hit rate 1.8% among 410,000; Potency, µM (highest dose often 46.1 µM), usual class: activators; note: nearly all actives have a fitted effect of over 50% in size
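Readout is BacTiter-Glo luminescence of cell growth, so inhibitors register as activators. TDP-43-expressing yeast at OD600=0.02 in galactose medium, after raffinose pregrowth to mid-log, were incubated with compound for 24 hr at 30 deg C.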
aSyn rescue: alpha-synuclein toxicity inhibition in yeast; hit rate 0.14% among 370,000; Yeast expressing alpha-synuclein, growth rescue, BacTiter-Glo, 24 h; AID 652106; Potency, µM (titrated, usually from 46.1 µM), hits mostly activators; note: nearly all actives have a fitted effect of over 65% in size
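Galactose-induced alpha-syn yeast (OD600=0.02, raffinose-pregrown) + pinned cpd, 24 hr, 30 deg C; growth by BacTiter-Glo luminescence. Growth restoration scores as activation.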
FUS suppressor: FUS proteinopathy suppression in yeast; Potency, µM (doses to about 76.6 µM), usual class: activators; S. cerevisiae FUS-expressing, growth rescue, OD600, 24 h; hit rate 0.24% among 390,000; AID 1347120; note: nearly all actives have a fitted effect of over 55% in size
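Quantitative HTS measuring growth restoration of FUS-toxic yeast. Galactose-induced cells (OD 0.005) were exposed 24hr at 30C to compounds at several concentrations, then absorbance at 600 nm was recorded.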
Abeta yeast res: restores growth of yeast expressing A-beta42 peptide; yeast expressing A-beta42, growth rescue, OD600, 48 h; response scale: 0% DMSO, 100% iron-clioquinol control; Potency, µM (top dose mostly 46.1 µM), actives largely listed as activators; hit rate 0.063% among 410,000; AID 1347071; note: nearly all actives have a fitted effect of over 55% in size
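Yeast A-beta toxicity model in growth medium with pinned compounds, 48 h at 30 C; growth read as absorbance at 600 nm. Normalized to FeCl3/clioquinol equimolar mix (positive) and DMSO (negative).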
Large screens that a line does not name were inactive. Calls come from the whole dose curve; as a rule, active = well fitted curve in the direction sought with a large enough effect; inconclusive = small, poorly fitted or top-dose-only effect, or another doubt; inactive = no such curve, though single readings can be large; an effect the other way counts as inactive or inconclusive.

CC(C)=CCC[C@](C)(O[C@@H]1O[C@H](CO[C@@H]2OC[C@@H](O)[C@H](O)[C@H]2O)[C@@H](O)[C@H](O)[C@H]1O)C1CC[C@]2(C)C1[C@H](O)CC1[C@@]3(C)CC[C@H](O[C@@H]4O[C@H](CO)[C@@H](O)[C@H](O)[C@H]4O)C(C)(C)C3CC[C@]12C (stereo not given in full)	FUS suppressor 16µM
Fc1ccc(-n2ncc3c(NCCC4=CCCCC4)ncnc32)cc1	TDP-43 yeast inh inconclusive (no result: aSyn rescue)
COc1cccc(CNC(=O)COCc2cc(-c3ccc4c(c3)OCO4)on2)c1	TDP-43 yeast inh 35µM (no result: aSyn rescue)
COc1ccc([N+](=O)[O-])cc1NC(=O)CCS(=O)(=O)c1ccc(Br)cc1	none
Cc1cccc(N2C(=O)C(O)=C(C(=O)c3cccs3)C2c2ccc(F)cc2)n1 (stereo not given)	none
COc1ccc(NC(=O)CCNS(=O)(=O)c2cccc3nsnc23)cc1Cl	none (no result: aSyn rescue)
CNCC(=O)Nc1ccc(OC(F)(F)F)cc1	none
Cc1ccc(-n2nnnc2C(Cl)c2nnnn2-c2ccc(C)cc2)cc1	TDP-43 yeast inh 3.5µM
O=C(CSc1ccccc1Cl)c1ccco1	TDP-43 yeast inh 16µM
CCOC(=O)N1CCN(C(=O)C[C@H]2C[C@@]3(C(=O)OC)C(=C[C@H](C(C)(C)C)O[C@@H]3C)N(CCc3ccc(OC)c(OC)c3)C2=O)CC1	none (no result: TDP-43 yeast inh, aSyn rescue, Abeta yeast res)
CCOc1ccccc1NC(=O)c1c(NC(=O)C(C)Oc2ccc(Cl)cc2)sc2c1CCCCC2 (stereo not given)	none (no result: aSyn rescue)
CCc1c(C)c(C#N)c2nc3ccccc3n2c1NC	none
Cc1ccc(CNC(=O)Cn2cc(S(=O)(=O)Cc3ccccc3Cl)c3ccccc32)cc1	none (no result: aSyn rescue)
Cc1nn2c(C)c(C(=O)NCCc3ccccc3)cnc2c1-c1ccccc1	TDP-43 yeast inh 18µM (no result: aSyn rescue)
Cc1[nH]c2ccccc2c1/C=N/NC(=O)c1cccc([N+](=O)[O-])c1	none
CSc1cccc(NC(=O)C2CCCN(S(=O)(=O)c3ccc4c(c3)CCCN4C(C)=O)C2)c1 (stereo not given)	FUS suppressor inconclusive (no result: aSyn rescue)
CC(=O)NC(C)(c1ccccc1)c1nc(-c2ccc(F)c(Cl)c2)cs1 (stereo not given)	TDP-43 yeast inh 11µM
COc1ccc2cc(C3=CCCC3(C)C(=O)O)ccc2c1 (stereo not given)	TDP-43 yeast inh 3.55µM
CCN(C(=O)C1CCCN(c2ncnc3c2nc2n3CCCCC2)C1)c1cccc(C)c1 (stereo not given)	TDP-43 yeast inh 14.1µM (no result: aSyn rescue)
CC1(C(=O)Nc2cccc3c2CCCC3)CCN1C(=O)c1cccc(F)c1 (stereo not given)	TDP-43 yeast inh 28µM
COc1cccc(NC(=O)N2CCc3nc(Nc4cc(Cl)cc(Cl)c4)ncc3C2)c1	TDP-43 yeast inh 15.8µM, aSyn rescue inconclusive, FUS suppressor 28.2µM, Abeta yeast res inconclusive
Cc1nn(C(=O)c2ccccc2)c(C)c1Sc1ccc(Cl)cc1	TDP-43 yeast inh 35µM, FUS suppressor inconclusive (no result: aSyn rescue)
CCc1cccc(NCc2ccccc2-c2nnc(-c3ccccc3Cl)o2)c1	none (no result: aSyn rescue)
COc1cc(NC(=O)c2csc(N)n2)cc(C(=O)Nc2cccc(C(F)(F)F)c2)c1	TDP-43 yeast inh 31.6µM, FUS suppressor inconclusive
CCOc1ccc(-c2cc3nc(C4CCN(C(=O)OC(C)(C)C)CC4)c(C(=O)Nc4cccc(Cl)c4C)cn3n2)cc1	none (no result: aSyn rescue)
COc1ccccc1N1CCN(S(=O)(=O)c2ccc(-c3cc(C(F)(F)F)on3)s2)CC1	Abeta yeast res inconclusive (no result: aSyn rescue)
FC(F)(F)c1ccccc1Cc1c(-c2cccc(Br)c2)nc2c3ccccc3ccn12	TDP-43 yeast inh 14µM
CCO[C@@H]1OC(C(=O)Nc2ccccc2)=C[C@H](c2ccc(C(F)(F)F)cc2)[C@H]1CCCO	TDP-43 yeast inh 13µM, FUS suppressor inconclusive, Abeta yeast res inconclusive
CCN(CC)c1ccc(C(=O)OCC(=O)NC2CCCCC2C)cc1 (stereo not given)	none
Cc1cccc(NC(=O)C2C(c3ccccc3)C2(Cl)Cl)c1 (stereo not given)	TDP-43 yeast inh 22µM
CCn1ncc(Cl)c1C(=O)NC(=S)Nc1ccccc1Br	TDP-43 yeast inh 5.6µM
Cc1ccc(-c2csc3ncnc(Sc4nnnn4C4CC4)c23)cc1	none (no result: TDP-43 yeast inh, FUS suppressor, Abeta yeast res)
O=S(=O)(N=C(NS(=O)(=O)c1ccc(Cl)cc1)c1ccccc1)c1ccc(Cl)cc1	TDP-43 yeast inh 11µM
Cc1ncsc1CCOC(=O)C12CC3CC(CC(C3)C1)C2	TDP-43 yeast inh 20µM
CCOC(=O)CCCCCC(=O)Nc1ccc2c(c1)C(=O)N([C@@H](C)CO)C[C@H](C)[C@H](CN(C)C(=O)Nc1ccc(F)cc1)OCCCC[C@H](C)O2	FUS suppressor 22µM
COc1ccc2c(c1)C[C@@H](CON1C(C)(C)CCCC1(C)C)N2S(=O)(=O)c1ccc(C)cc1	none (no result: TDP-43 yeast inh, aSyn rescue, Abeta yeast res)
O=[N+]([O-])c1nn(-c2ccc(Cl)cc2)n(O)c1=NCc1ccncc1	TDP-43 yeast inh 11µM
CC(C)OC(=O)NCCOC(=O)Nc1ccc(Cl)c(Cl)c1	TDP-43 yeast inh 11µM
Cc1nn(C)c(C(=O)NC2C3CC4CC(C3)CC2C4)c1Cl (stereo not given)	TDP-43 yeast inh 10µM
CC(=O)Nc1cc(C(F)(F)F)ccc1OCCOc1ccccc1	TDP-43 yeast inh 12.6µM
O=C(O)CSCC(=O)NCc1c(Cl)cccc1Oc1ccccc1	none
COc1ccc([N+](=O)[O-])cc1NC(=O)CSCc1ccccc1C	TDP-43 yeast inh 13µM (no result: FUS suppressor)
Cc1onc(-c2ccccc2Cl)c1C(=O)Nc1ccc(-n2nncc2-c2ccco2)cc1	FUS suppressor 8.91µM
CN1C(=O)/C(=N\OC(=O)c2ccccc2Cl)c2ccccc21	TDP-43 yeast inh 18µM
C/C(=N\O)C(=O)C(CN1CCCCC1)CN1CCCCC1	aSyn rescue 14.1µM
COc1ccc(C2C(C#N)=C(N)Oc3cc4c(cc32)OCO4)cc1 (stereo not given)	none
CCC(C)N(c1nc(C)nc2c1nnn2Cc1ccccc1)C(C)CC (stereo not given)	none (no result: TDP-43 yeast inh, aSyn rescue, Abeta yeast res)
COc1ccccc1C/C(N)=N/OC(=O)c1cccc([N+](=O)[O-])c1C	TDP-43 yeast inh 20µM
O=C1Nc2ccccc2C1Cc1ccc(Br)cc1 (stereo not given)	TDP-43 yeast inh 16µM, Abeta yeast res inconclusive (no result: aSyn rescue)
CNCCc1cnc(CCC(c2ccccc2)c2ccccc2)[nH]1	none (no result: TDP-43 yeast inh, FUS suppressor, Abeta yeast res)
O=C(c1cc(-c2ccccc2)on1)N1CCCc2ccccc21	none
CCOC(=O)Cn1cc(CN2C(C(=O)OC)CN(Cc3ccc(OC)cc3)CCS2(=O)=O)nn1 (stereo not given)	none (no result: TDP-43 yeast inh, aSyn rescue, Abeta yeast res)
COc1ccccc1Nc1nc(Cl)nc(NC(C)(C)C)n1	TDP-43 yeast inh 22µM
CCOc1cccc(C(=O)NC(=S)Nc2cccnc2)c1	TDP-43 yeast inh inconclusive, Abeta yeast res inconclusive
CC(C)(C)c1ccc(C(=O)N2CCC2(C)C(=O)Nc2cccc3ccccc23)cc1 (stereo not given)	FUS suppressor inconclusive
Cc1ccc(CCNc2ncnc3onc(-c4ccc(Cl)cc4)c23)cc1	none (no result: aSyn rescue)
Cc1ccc(C23CC4CC(CC(NC(=O)NC(C)(C)CO)(C4)C2)C3)cc1	TDP-43 yeast inh 22µM (no result: aSyn rescue)
CCOc1ccc(CCNC(=O)c2nc(-c3cccc(F)c3)n3c2CCCCC3)cc1OCC	TDP-43 yeast inh 17.8µM, FUS suppressor inconclusive (no result: aSyn rescue)
Cc1cccc(C(=O)O/N=C2\CCCc3ccccc32)c1	TDP-43 yeast inh 11µM
